Test results reported in PubChem BioAssay.
Calls of active or inactive are those of the source.

Tests used:
[1] = molecular target: Albumin (Bos taurus) (UniProt P02769); test: compounds binding labelled BSA control protein – biochemical, small-molecule microarray, Alexa647 label, 635/667 nm fluorescence, artefact control for SMM control protein annotation, profiling panel (AID 1118); settings: BSA-A647 binding, fluorescence 635 nm, higher = more signal;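 note: score merges 667 nm emission intensity and signal-to-noise per printed compound spot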
Albumin (Bos taurus), sequence (P02769 whole entry, looked up): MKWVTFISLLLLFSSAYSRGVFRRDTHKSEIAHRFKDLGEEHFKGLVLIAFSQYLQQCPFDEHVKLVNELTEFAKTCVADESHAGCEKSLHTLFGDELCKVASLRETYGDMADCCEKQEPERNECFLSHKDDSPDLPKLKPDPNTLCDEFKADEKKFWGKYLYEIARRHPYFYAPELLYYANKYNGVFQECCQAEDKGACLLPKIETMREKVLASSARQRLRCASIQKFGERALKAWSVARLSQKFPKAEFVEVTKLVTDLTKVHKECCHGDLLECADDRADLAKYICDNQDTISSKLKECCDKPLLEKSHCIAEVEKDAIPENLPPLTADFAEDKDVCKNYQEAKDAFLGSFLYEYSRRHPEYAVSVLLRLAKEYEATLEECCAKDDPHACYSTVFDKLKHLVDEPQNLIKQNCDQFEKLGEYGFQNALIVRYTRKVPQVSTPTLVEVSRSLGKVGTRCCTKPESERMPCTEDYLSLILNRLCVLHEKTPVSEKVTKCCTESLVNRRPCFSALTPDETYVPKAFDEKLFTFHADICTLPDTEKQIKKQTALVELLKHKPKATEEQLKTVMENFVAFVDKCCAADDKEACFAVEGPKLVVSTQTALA

[2] = probe aXIP binding to arrayed compounds – biochemical, NeuroSMM set, 635/667 nm fluorescence, primary screen (AID 1119); settings: small-molecule microarray, higher = more signal, called active from +8 up or from −8 down;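 note: probe is the protein aXip251-270 applied at 1 µg/mL to compound-printed slides; binding of probe to printed compounds measured as 667 nm fluorescence plus signal to noise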
[3] = probe aNOTCH3 binding on compound microarray – biochemical, small-molecule microarray, 635/667 nm fluorescence, primary screen (AID 1120); settings: higher = more signal;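 note: probe is a biotin-tagged antibody raised against NOTCH3 rather than NOTCH3 protein; score merges spot fluorescence near 667 nm with spot signal to noise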
[4] = probe aNOTCH2 binding on compound microarray – biochemical, small-molecule microarray, 635/667 nm fluorescence, primary screen (AID 1121); settings: higher = more signal;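 note: score merges feature fluorescence read at 667 nm with its signal to noise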
[5] = molecular target: Carbonic anhydrase 2 (Homo sapiens) (UniProt P00918); test: compounds binding carbonic anhydrase 2 – biochemical, small-molecule microarray, Alexa647-labelled CAII, profiling panel (AID 1122); settings: CAII-A647 binding fluorescence, higher = more signal
[6] = COS7 lysate on small-molecule microarray, probe aHis, 635 nm (AID 1123); settings: COS7 cell lysate, fluorescence, higher = more signal;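 note: z-score combines 667nm fluorescence intensity with signal-to-noise per printed compound spot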
[7] = probe aLAP1 signal on lysate-treated microarray – cell lysate, small-molecule microarray, COS7 lysate, primary screen (AID 1124); settings: probe aLAP1, fluorescence, higher = more signal;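 note: lysate comes from COS7 cells expressing LAP1 and is applied at 0.3 µg/mL; score merges spot fluorescence near 667 nm with signal-to-noise over triplicate slides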
[8] = system: Sam68 (KHDRBS1); test: compounds binding KHDRBS1 protein – biochemical, small-molecule microarray, 635 nm fluorescence, primary screen (AID 1125); settings: higher = more signal;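 note: score merges 667 nm channel intensity with signal to noise over triplicate slides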
[9] = system: Chordin-like protein 2 (CHRDL2); test: compounds binding chordin-like 2 – biochemical, small-molecule microarray, 635 nm fluorescence, primary screen (AID 1126); settings: fluorescence 635 nm, higher = more signal;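 note: printed compound slides probed with Chrdl2 protein at 4 µg/mL for 1 h at 4 C; score merges 667 nm emission intensity with signal to noise over three replicate slides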
[10] = molecular target: Concanavalin-A (Canavalia ensiformis) (UniProt P02866); test: compounds binding concanavalin A lectin – biochemical, small-molecule microarray, Alexa647 label, 635 nm, artefact control for SMM control protein annotation, primary screen (AID 1127); settings: ConA-A647 binding fluorescence, higher = more signal;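 note: z combines 667 nm emission intensity with signal-to-noise across three replicate slides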
Concanavalin-A (Canavalia ensiformis), sequence (P02866 whole entry, looked up): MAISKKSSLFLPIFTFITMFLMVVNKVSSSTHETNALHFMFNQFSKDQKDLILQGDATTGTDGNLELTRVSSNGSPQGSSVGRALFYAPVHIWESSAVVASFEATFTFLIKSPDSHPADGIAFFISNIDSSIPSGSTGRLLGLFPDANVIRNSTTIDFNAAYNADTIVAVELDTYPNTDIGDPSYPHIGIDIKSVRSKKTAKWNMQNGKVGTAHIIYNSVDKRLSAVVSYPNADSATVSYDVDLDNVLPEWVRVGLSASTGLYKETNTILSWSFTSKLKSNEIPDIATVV

[11] = compounds binding Alexa647 anti-His antibody – biochemical, small-molecule microarray, 635 nm fluorescence, artefact control for SMM control protein annotation, primary screen (AID 1128); settings: higher = more signal;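 note: score merges feature fluorescence with signal-to-noise for each printed compound spot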
[12] = system: Human papillomavirus type 1a E7 protein (residues 1-88); test: HPV1a E7 small-molecule binders, primary screen, biochemical, small-molecule microarray, residues 1-88, 635 nm (AID 1129); settings: small-molecule microarray binding, fluorescence 635 nm; higher = more signal
[13] = molecular target: Focal adhesion kinase 1 (Homo sapiens) (UniProt Q05397); test: PTK2 protein binding on printed compound slides – biochemical, small-molecule microarray, 635/667 nm fluorescence, BSA, DTT, primary screen (AID 1130); settings: 635 nm fluorescence, higher = more signal;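 note: composite of spot emission at 667 nm and signal to noise over triplicate slides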
Focal adhesion kinase 1 (Homo sapiens), sequence (Q05397 whole entry, looked up): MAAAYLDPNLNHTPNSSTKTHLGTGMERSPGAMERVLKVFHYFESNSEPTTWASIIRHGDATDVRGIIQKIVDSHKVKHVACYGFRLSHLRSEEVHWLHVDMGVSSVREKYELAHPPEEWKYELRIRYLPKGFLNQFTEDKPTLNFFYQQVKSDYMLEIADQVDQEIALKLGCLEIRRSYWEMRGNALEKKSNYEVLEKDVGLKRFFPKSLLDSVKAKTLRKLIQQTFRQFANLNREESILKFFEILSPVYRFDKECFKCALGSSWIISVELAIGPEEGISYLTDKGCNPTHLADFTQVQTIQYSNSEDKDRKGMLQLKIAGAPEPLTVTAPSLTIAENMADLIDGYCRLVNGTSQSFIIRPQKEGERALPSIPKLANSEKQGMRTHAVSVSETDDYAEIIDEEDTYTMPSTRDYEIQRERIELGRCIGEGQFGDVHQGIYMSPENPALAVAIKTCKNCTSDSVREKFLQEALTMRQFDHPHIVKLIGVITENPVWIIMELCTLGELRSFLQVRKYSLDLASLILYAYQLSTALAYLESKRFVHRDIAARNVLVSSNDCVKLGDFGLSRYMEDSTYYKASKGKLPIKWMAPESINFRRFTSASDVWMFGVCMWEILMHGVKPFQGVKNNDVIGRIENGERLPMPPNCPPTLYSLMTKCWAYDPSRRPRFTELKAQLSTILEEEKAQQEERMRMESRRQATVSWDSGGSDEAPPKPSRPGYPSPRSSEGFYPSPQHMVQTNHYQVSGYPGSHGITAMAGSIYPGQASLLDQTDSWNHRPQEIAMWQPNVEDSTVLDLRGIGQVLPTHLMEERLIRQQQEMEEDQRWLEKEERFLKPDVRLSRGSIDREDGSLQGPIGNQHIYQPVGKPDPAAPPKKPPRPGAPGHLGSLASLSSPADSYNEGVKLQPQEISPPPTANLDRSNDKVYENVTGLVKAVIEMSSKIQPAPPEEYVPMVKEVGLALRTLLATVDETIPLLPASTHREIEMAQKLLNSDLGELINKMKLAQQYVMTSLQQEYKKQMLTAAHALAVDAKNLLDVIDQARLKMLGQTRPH

[14] = system: Fibrinogen (Alexa647-labelled); test: Alexa647-fibrinogen binding to printed small molecules – biochemical, small-molecule microarray, 635/667 nm fluorescence, artefact control for SMM control-protein annotation, profiling panel (AID 1131); settings: fibrinogen-A647 binding fluorescence, higher = more signal;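 note: z-score merges 667 nm fluorescence with per-spot signal-to-noise over triplicate slides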
[15] = molecular target: Follistatin (Homo sapiens) (UniProt P19883); test: FST protein binding to printed compounds – biochemical, small-molecule microarray, 635/667 nm fluorescence, primary screen (AID 1132); settings: 635 nm fluorescence, higher = more signal
Follistatin (Homo sapiens), sequence (P19883 whole entry, looked up): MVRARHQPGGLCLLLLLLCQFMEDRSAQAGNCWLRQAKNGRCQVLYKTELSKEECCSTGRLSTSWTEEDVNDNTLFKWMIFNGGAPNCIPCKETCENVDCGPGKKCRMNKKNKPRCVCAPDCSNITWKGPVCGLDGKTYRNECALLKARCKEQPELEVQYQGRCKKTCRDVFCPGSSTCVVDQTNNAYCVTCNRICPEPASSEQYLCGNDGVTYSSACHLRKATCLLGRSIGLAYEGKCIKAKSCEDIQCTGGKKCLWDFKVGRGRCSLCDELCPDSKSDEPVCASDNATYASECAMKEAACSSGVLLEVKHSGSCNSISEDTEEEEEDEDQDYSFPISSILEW

[16] = molecular target: Fibroblast growth factor 2 (Homo sapiens) (UniProt P09038); test: basic fibroblast growth factor binding to printed compounds – biochemical, small-molecule microarray, 635/667 nm fluorescence, primary screen (AID 1133); settings: FGF2, fluorescence 635/667, higher = more signal
Fibroblast growth factor 2 (Homo sapiens), sequence (P09038 whole entry, looked up): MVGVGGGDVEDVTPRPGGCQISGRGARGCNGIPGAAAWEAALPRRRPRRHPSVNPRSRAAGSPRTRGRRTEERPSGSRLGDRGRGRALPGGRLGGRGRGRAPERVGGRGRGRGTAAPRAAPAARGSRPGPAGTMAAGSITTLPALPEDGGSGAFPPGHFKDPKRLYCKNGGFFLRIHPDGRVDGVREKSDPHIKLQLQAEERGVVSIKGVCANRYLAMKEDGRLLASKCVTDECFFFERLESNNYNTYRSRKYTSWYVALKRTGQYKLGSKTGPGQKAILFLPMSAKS

[17] = JC-1 mitochondrial potential readout, lung cancer cells – cell-based, A549, JC-1 fluorescence, basal, 24 h, 100 nL, profiling panel (AID 1138); settings: higher = more signal;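 note: A549 lung adenocarcinoma cells under basal conditions with no added stimulus; test concentration not given here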
[18] = system: Lefty1; test: Lefty1 protein binding to printed compounds – biochemical, small-molecule microarray, 635/667 nm fluorescence, primary screen (AID 1139); settings: fluorescence 635/667, higher = more signal
[19] = system: wheat germ agglutinin (Triticum aestivum), Alexa647-labelled; test: Alexa647-WGA lectin binding to printed small molecules – biochemical, small-molecule microarray, 635/667 nm fluorescence, artefact control for SMM control-protein annotation, profiling panel (AID 1140); settings: WGA-A647 binding, 635 nm fluorescence, higher = more signal;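 note: score merges 667 nm feature emission with signal to noise over triplicate slides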
[20] = molecular target: Luciferin 4-monooxygenase (Photinus pyralis) (UniProt P08659); test: inhibition of purified Photinus pyralis luciferase – biochemical, luminescence, purified enzyme, 2006 set, primary screen (AID 1141); settings: purified firefly luciferase, SteadyGlo luminescence, 30 min; higher = more signal, called active from +8 up or from −8 down;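 note: cell-free assay with purified firefly luciferase at 100 ng per well in PBS; test concentration not given here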
Luciferin 4-monooxygenase (Photinus pyralis), sequence (P08659 whole entry, looked up): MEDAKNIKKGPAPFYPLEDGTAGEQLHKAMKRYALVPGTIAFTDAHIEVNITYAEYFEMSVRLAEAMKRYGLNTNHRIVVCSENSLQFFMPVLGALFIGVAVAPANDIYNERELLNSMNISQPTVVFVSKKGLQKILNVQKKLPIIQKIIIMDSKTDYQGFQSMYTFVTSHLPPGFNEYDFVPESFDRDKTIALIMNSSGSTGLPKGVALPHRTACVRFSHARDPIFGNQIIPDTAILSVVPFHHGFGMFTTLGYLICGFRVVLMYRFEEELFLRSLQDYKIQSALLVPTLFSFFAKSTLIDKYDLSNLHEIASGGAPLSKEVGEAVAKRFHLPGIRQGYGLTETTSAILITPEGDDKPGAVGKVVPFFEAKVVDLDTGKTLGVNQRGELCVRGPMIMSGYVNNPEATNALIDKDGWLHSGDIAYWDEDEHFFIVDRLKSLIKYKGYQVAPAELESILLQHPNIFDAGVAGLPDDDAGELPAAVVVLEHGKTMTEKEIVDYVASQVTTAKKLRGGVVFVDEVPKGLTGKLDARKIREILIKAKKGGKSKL

SMILES | composite z-score [1] | composite Z-score [2] | composite z-score [3] | composite z-score [4] | composite z-score [5] | composite z-score [6] | composite z-score [7] | composite z-score [8] | composite z-score [9] | composite z-score [10] | composite z-score [11] | composite z-score [12] | composite z-score [13] | composite z-score [14] | composite z-score [15] | composite z-score [16] | z-score [17] | composite z-score [18] | composite z-score [19] | z-score [20]
COC(=O)[C@H](C)NC(=O)CCC1CC(OC(=O)NCc2ccc3c(c2)OCO3)CC2(CCCC(COC(=O)NCc3cccc(C(F)(F)F)c3)O2)O1 (stereo not given in full) | 0.133 | 0.298 (inactive) | -0.0014 | -0.133 | 0.424 | 1.08 | 0.234 | 1.02 | 0.301 | 0.746 | 0.0275 | 0.741 | 0.587 | 0.387 | 0.792 | 0.63 | -0.238 | 1.15 | 0.613 | 0.969 (inactive)
COC(=O)[C@@H]1CC[C@H](C)[C@@H](c2ccc(C)cc2)N1C(=O)c1ccc(C=NO[C@@H](C)c2cn([C@H](CO)Cc3ccccc3)nn2)cc1 | 0.597 | -0.222 (inactive) | 0.217 | -0.09 | 0.097 | 1.2 | -0.151 | 1.32 | 0.892 | 0.81 | 1.37 | 1.13 | 0.262 | 0.648 | 0.717 | 1.16 | 1.04 | 1.23 | 0.147 | -0.249 (inactive)
COC(=O)CC=C[C@@H](C)[C@@H](C=NO[C@@H](C)c1cc(-c2c(C)cc(C)cc2C)no1)NS(=O)(=O)c1ccc(C)cc1 | -0.356 | -0.136 (inactive) | -0.197 | -0.115 | -0.6 | -0.238 | -0.565 | -0.723 | -0.674 | -0.985 | -1.02 | -0.888 | -0.0927 | -0.494 | -1.58 | -1.44 | -0.0778 | -1.55 | -0.665 | 1.14 (inactive)
COC(=O)CC=C[C@@H](C)[C@@H]1C=C[C@H](O)[C@@H](CO)O1 | 0.0642 | 0.0543 (inactive) | -0.364 | -0.0717 | -0.184 | 0.189 | -0.171 | -0.111 | 0.951 | -0.379 | -0.29 | 0.392 | -0.281 | 0.201 | 1.04 | 0.413 | 0.204 | 0.767 | -0.375 | -0.203 (inactive)
COC(=O)CC=C[C@@H](C)[C@@H](C=NO[C@H](C)c1cn([C@H](CO)Cc2ccccc2)nn1)NS(=O)(=O)c1ccc(C)cc1 | 0.749 | 0.863 (inactive) | 0.0242 | -0.118 | -0.276 | -0.0104 | 0.78 | 0.566 | 0.437 | 0.837 | 2.47 | 0.611 | 0.608 | 0.951 | 0.268 | 0.0757 | -0.248 | 0.19 | 0.645 | -0.965 (inactive)
CCN1C(=O)[C@H]2[C@H]3[C@H](O)[C@H](O)CC(=NNC(=O)OCc4ccc(OC)cc4)[C@@H]3CC[C@H]2C1=O | -0.254 | 0.0958 (inactive) | 0.0945 | -0.0894 | -0.403 | -0.42 | 0.106 | -0.362 | 0.0319 | -0.205 | 0.0221 | -0.562 | 0.0875 | -0.193 | -0.735 | 0.193 | -0.0338 | -0.524 | 0.0083 | -0.207 (inactive)
C=CC[C@@H]1C=C[C@H](ON=C(C)CCN2CCc3nc(-c4ccccc4)c(-c4ccccc4)cc3C2)[C@@H](CO)O1 | 0.585 | 0.364 (inactive) | -0.0362 | -0.0995 | 0.1 | 1.6 | -0.0995 | 1.31 | 0.321 | 0.967 | 0.133 | 0.876 | -0.372 | 0.727 | 0.787 | 0.362 | 2.3 | 0.736 | 0.169 | -0.118 (inactive)
C[C@H](ON=C1[C@H]2CCn3c(=O)n(-c4ccccc4)c(=O)n3[C@H]2[C@H](O)[C@@H]2O[C@H]12)c1cn([C@H](CO)Cc2ccccc2)nn1 | 0.426 | -0.285 (inactive) | -0.0788 | -0.0888 | 0.407 | 0.183 | 0.29 | 0.168 | 0.388 | 1.06 | -0.692 | 0.588 | 0.273 | 0.985 | 0.3 | 0.646 | -0.717 | 0.572 | 0.742 | -0.0281 (inactive)
C[C@H]1CC[C@H]2C(=O)OC(CO)CN2[C@@H]1c1ccc(Br)cc1 (stereo not given in full) | 0.0691 | 0.456 (inactive) | -0.0647 | -0.192 | -0.244 | -0.416 | -0.311 | 0.253 | 0.453 | -0.17 | 0.58 | -0.805 | -0.442 | 0.276 | 0.124 | -0.153 | -0.486 | -0.0811 | 0.162 | -0.0741 (inactive)
COCCNC(=O)OCC1CCCC2(CC(OC(=O)NCc3ccc4c(c3)OCO4)CC(CCC(=O)N[C@@H](C)C(=O)OC)O2)O1 (stereo not given in full) | 0.0746 | 0.161 (inactive) | -0.0164 | -0.0666 | 0.234 | 0.678 | -0.0692 | 1.3 | 0.454 | 1.02 | 0.721 | 0.885 | 0.136 | 0.592 | 0.752 | 1.13 | -0.397 | 1.3 | 0.139 | 0.89 (inactive)
C#CCCCON=C1C[C@@H](O)[C@@H](O)[C@@H]2[C@@H]3C(=O)N(C(C)(C)C)C(=O)[C@@H]3CC[C@@H]12 | 0.0601 | -0.0448 (inactive) | 0.0137 | -0.123 | -0.219 | 0.496 | 0.485 | -0.161 | 0.888 | -0.616 | -0.331 | -0.175 | 0.324 | 0.139 | -1.54 | -0.92 | -0.289 | -1.28 | 0.171 | 0.648 (inactive)
